Experimental findings from PubChem BioAssay AID624351 (Southern Research Specialized Biocontainment Screening …, 2012) are described below.

Usually IC50 stands for the point on the concentration scale where inhibition reaches its midpoint.

Structures are written as SMILES. Among all 2,400 compounds or so, about 1,400 (58%) were called active.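 The calls were made as follows: active = inhibition of 30% or more at any tested dose; inconclusive = primary hits over the limit that were never retested; inactive = the rest.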 So high a share suggests a set chosen from earlier hits. The list shows a part of the results.

The assay can be described thus: coupled detection enzyme interference, dose response, artefact control for MgcRacGAP inhibitor project, biochemical, coupled enzyme counter-screen (AID 624351).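 Also: signal is the ADP detection kit reading of free GDP without any GAP enzyme.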 The following applies: ADP Hunter coupled enzyme counter-screen, fluorescence, no MgcRacGAP; series mostly up to 80 µM.
Turning to `CC(C)NCC(=O)Nc1c2c(nc3ccccc13)CCC2`, the IC50 entry was “inactive”.

For `COc1cc(/C=N/Nc2nncn2/N=C/c2ccc(O)c(OC)c2)ccc1O`, the IC50 was 39 µM (active).

For `COc1cc(/C=N/NC(=O)/C(=C/c2ccccc2)CCO)ccc1O`, the half-maximal inhibitory concentration (IC50) was 45.8 µM (active).

For the compound `Cc1cc(C)c(C)c(OCCNCc2ccccc2)c1`, the IC50 result is “inactive”. As to `C#CCOCCOCCOCCNc1nc(N2CCN(C(=O)C([C@@H](C)O)n3cc([C@@H](N)CCCCN)nn3)CC2)nc(N2CCN(C(=O)[C@H](CO)n3cc([C@@H](N)C(C)C)nn3)CC2)n1` (some centres undefined), the IC50 entry is “inactive”.

Take `CC(C)N(c1ccccc1)c1ccc(NC(=S)NCCN(C)C)cc1`: the IC50 entry is “inactive”.

As to `COc1cc(OC)cc(C(=O)N2CCN(Cc3ccccc3Br)CC2)c1`, the IC50 entry is “inactive”. Consider `O=C(/C=C/c1ccc(O)c(O)c1)c1ccc(S(=O)(=O)N2CCCCCC2)cc1`, for which the IC50 entry is “inactive”. On to `Nc1ccc(N2CCN(c3ccccc3)CC2)c(F)c1`, for which the IC50 was 37.9 µM (active). Regarding `Cc1ccc(OCCCN2CCCC2)c(C)c1`, the IC50 entry is “inactive”. Then `COc1cc(/C=N/NC(=O)CC2C(=O)NN=C2C)ccc1O` (centres undefined), with 59.1 µM (active). For the compound `Cn1c(=O)c2[nH]c(=S)n(Cc3ccccc3)c2n(C)c1=O`, the IC50 was 18.4 µM (active). Consider `COc1cc(/C=C2\SC(=Nc3ccccc3)NC2=O)cc(Cl)c1O`, for which the concentration for half-maximal inhibition (IC50) was 82 µM (active). Consider `Oc1ccc(N=Cc2cc(Br)c(N3CCOCC3)o2)cc1`, for which the concentration for half-maximal inhibition (IC50) is 64.7 µM (active). Then `CCOC(=O)C1CCCN(C(=S)Nc2ccc(Nc3ccccc3)cc2)C1` (centres undefined), with 55.1 µM (active); and `COc1cc(CN(C)CCc2ccccn2)cc(OC)c1OC`, with “inactive”; and `COc1cc(/C=N/N(C)c2ccccc2)ccc1O`, with 17.3 µM (active). Consider `COc1ccc(N2C(S)=C(C#N)C(=O)NC2c2ccco2)cc1` (centres undefined), for which the IC50 entry was “inactive”.

Regarding `COc1ccccc1OCCCCCCN1CCOCC1`, the IC50 result was “inactive”. For `COc1cc(/C=N/NC(=O)C(=O)NCC2CCCO2)ccc1O` (centres undefined), the IC50 is 31.2 µM (active). Then `Cc1ccc(/C=N/Nc2ccc(Cl)c(C(=O)O)c2)s1`, with 67.4 µM (active); and `N#C/C(=C\c1cccnc1)C(=O)Nc1cccc2ccccc12`, with “inactive”. Take `Cc1cc(C)c(OCCCCNCc2ccccc2)c(Cl)c1`: the IC50 result is “inactive”. Take `COc1ccc(Br)cc1CN(C)CC(=O)NCCc1ccccc1`: the IC50 result was “inactive”. For the compound `O=C(/C=C/c1ccco1)NC(=S)Nc1ccc(C(=O)O)cc1`, the IC50 result is “inactive”. `O=C1NN(c2ccc(Br)cc2)C(=O)/C1=C\c1ccc(O)cc1O`: the IC50 result is “inactive”. Regarding `CCn1nc(NS(=O)(=O)c2ccccc2[N+](=O)[O-])c2cc3ccc(C)cc3nc21`, the IC50 result was “inactive”. In the case of `CCNc1nc(NCC)nc(N/N=C/c2ccc(O)c(O)c2)n1` it was 50.4 µM (active). Then `O=[N+]([O-])c1cnc(Sc2ccncn2)c([N+](=O)[O-])c1`, with “inactive”. In the case of `NS(=O)(=O)c1ccc(Nc2nc(-c3ccc(O)cc3)cs2)cc1` it was 20.9 µM (active); in that of `CC1=C(C)CS(=O)N(S(=O)(=O)c2ccc(Cl)cc2)C1` (centres undefined), “inactive”.
